# Experimental data from PubChem BioAssay (NCATS).
# Inconclusive results are not listed. A number with no mark means an inactive call. The source made the active and inactive calls. Calls come from the whole dose curve; as a rule, active = well fitted curve in the direction sought with a large enough effect; inconclusive = small, poorly fitted or top-dose-only effect, or another doubt; inactive = no such curve, though single readings can be large; an effect the other way counts as inactive or inconclusive.
# Assay: Cell Viability - LYMP2-004 (AID 966); note: nearly all actives have a fitted effect of over 65% in size;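 for activity change, negative = cytotoxicity: plate controls were DMSO only for no effect and tetraoctylammonium bromide control for full effect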
# Details: LYMP2-004 lymphoblastoid cell viability, qHTS; series mostly up to 92.2 µM; activity change, negative = cytotoxicity: at the top concentration
# Procedure, shortened: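 Acute toxicity is scored as a concentration-dependent drop in intracellular ATP, quantified by luciferase luminescence, in human lymphoblastoid cells exposed to compound for 24 hr. AC50 derives from Hill-equation modelling.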
# Potency is the fitted concentration of half-maximal effect.
SMILES,"activity change, negative = cytotoxicity [%]",Potency
Nc1ccc2cc3ccccc3cc2c1,6.11,
CN(C)c1ccc(C2(c3ccc(N(C)C)cc3)OC(=O)c3cc(N(C)C)ccc32)cc1,-11.4,
Cc1cc(Nc2ccc(O)cc2)ccc1N,,39.8 µM (active)
CO[C@H]1/C=C/O[C@@]2(C)Oc3c(C)c(O)c4c(O)c(c5c(c4c3C2=O)NC2(CCN(CC(C)C)CC2)N=5)=NC(=O)/C(C)=C\C=C\[C@H](C)[C@H](O)[C@@H](C)[C@@H](O)[C@@H](C)[C@H](OC(C)=O)[C@@H]1C,-22.4,
Cc1cc(O)c(C(C)(C)C)cc1Sc1cc(C(C)(C)C)c(O)cc1C,,31.6 µM (active)
C=C(C)c1ccccc1,7.81,
ClC1=C(Cl)C(Cl)(Cl)C(Cl)=C1Cl,8.76,
C=CC(=O)OCCOCCOC(=O)C=C,,10 µM (active)
O=C1OC(O)C(C(Cl)Cl)=C1Cl (stereo unspecified),,12.6 µM (active)
CNc1ccc(O)cc1,,5.01 µM (active)
CC(=O)Nc1ccc(C(=O)CCl)cc1,,3.98 µM (active)
CCC(C)Nc1ccc(NC(C)CC)cc1 (stereo unspecified),,6.31 µM (active)
O=C=Nc1ccc(Cc2ccc(N=C=O)cc2)cc1,2.92,
c1ccc2c(c1)ccc1cc3c(ccc4ccccc43)cc12,20.4,
c1ccc2c(c1)-c1cccc3c1c-2cc1ccccc13,-14.4,
O=[N+]([O-])c1cc([N+](=O)[O-])c2ccc(S(=O)(=O)O)cc2c1O,4.43,
O=Cc1ccc(Cl)c(Cl)c1,1.26,

# Assay: Cell Viability - LYMP2-005 (AID 967);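 for activity change, negative = viability loss: plate controls were DMSO only for no effect and 92 µM tetraoctylammonium bromide control for full effect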
# Details: LYMP2-005 lymphoblastoid cell viability; series mostly up to 92.2 µM; activity change, negative = viability loss: at the top concentration
# Procedure, shortened: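 Steps: seed 2500 LYMP2-005 cells/well, incubate 5 h at 37 C, add compound, incubate 24 h at 37 C, add CellTiter-Glo, wait 30 min at RT, read luminescence. Concentration-response data fitted to Hill equation for AC50.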
SMILES,"activity change, negative = viability loss [%]",Potency
Nc1ccc2cc3ccccc3cc2c1,-7.8,
Cc1cc(Nc2ccc(O)cc2)ccc1N,,39.8 µM (active)
C=C(C)c1ccccc1,29.7,
O=C1OC2(c3cc(Br)c(O)c(Br)c3Oc3c2cc(Br)c(O)c3Br)c2c(Cl)c(Cl)c(Cl)c(Cl)c21,-59.3,
ClC1=C(Cl)C(Cl)(Cl)C(Cl)=C1Cl,-0.175,
C=CC(=O)OCCOCCOC(=O)C=C,,10 µM (active)
C/C=C1\C(=O)C[C@H]2[C@@H]3CCC4=CC(=O)CC[C@]4(C)[C@H]3CC[C@]12C,-23.9,
O=C1OC(O)C(C(Cl)Cl)=C1Cl (stereo unspecified),,15.8 µM (active)
CNc1ccc(O)cc1,,5.01 µM (active)
CCC(C)Nc1ccc(NC(C)CC)cc1 (stereo unspecified),,6.31 µM (active)
O=C=Nc1ccc(Cc2ccc(N=C=O)cc2)cc1,-18.7,
c1ccc2c(c1)ccc1cc3c(ccc4ccccc43)cc12,12.6,
c1ccc2c(c1)-c1cccc3c1c-2cc1ccccc13,-40.8,
O=[N+]([O-])c1cc([N+](=O)[O-])c2ccc(S(=O)(=O)O)cc2c1O,4.3,
O=Cc1ccc(Cl)c(Cl)c1,8.87,

# Assay: Cell Viability - LYMP2-009 (AID 968); note: nearly all actives have a fitted effect of over 55% in size;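 for activity change, negative = viability loss: 0% = DMSO alone and the full-kill end = tetraoctylammonium bromide at 92 µM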
# Details: LYMP2-009 lymphoblastoid cell viability; series mostly up to 92.2 µM; activity change, negative = viability loss: at the top concentration
SMILES,Potency,"activity change, negative = viability loss [%]"
Oc1ccc2cc(SSc3ccc4cc(O)ccc4c3)ccc2c1,50.1 µM (active),
Nc1ccc2cc3ccccc3cc2c1,,-12.8
CN(C)c1ccc(C2(c3ccc(N(C)C)cc3)OC(=O)c3cc(N(C)C)ccc32)cc1,,0.56
Cc1cc(Nc2ccc(O)cc2)ccc1N,50.1 µM (active),
CO[C@H]1/C=C/O[C@@]2(C)Oc3c(C)c(O)c4c(O)c(c5c(c4c3C2=O)NC2(CCN(CC(C)C)CC2)N=5)=NC(=O)/C(C)=C\C=C\[C@H](C)[C@H](O)[C@@H](C)[C@@H](O)[C@@H](C)[C@H](OC(C)=O)[C@@H]1C,,-29.1
Cc1cc(O)c(C(C)(C)C)cc1Sc1cc(C(C)(C)C)c(O)cc1C,50.1 µM (active),
C=C(C)c1ccccc1,,-10.6
C=CC(=O)OCCOCCOC(=O)C=C,20 µM (active),
C/C=C1\C(=O)C[C@H]2[C@@H]3CCC4=CC(=O)CC[C@]4(C)[C@H]3CC[C@]12C,,-27
O=C1OC(O)C(C(Cl)Cl)=C1Cl (stereo unspecified),25.1 µM (active),
CNc1ccc(O)cc1,6.31 µM (active),
CC(=O)Nc1ccc(C(=O)CCl)cc1,6.31 µM (active),
CCC(C)Nc1ccc(NC(C)CC)cc1 (stereo unspecified),3.98 µM (active),
O=C=Nc1ccc(Cc2ccc(N=C=O)cc2)cc1,,-3.21
c1ccc2c(c1)ccc1cc3c(ccc4ccccc43)cc12,,-2.27
c1ccc2c(c1)-c1cccc3c1c-2cc1ccccc13,,-7.98
O=[N+]([O-])c1cc([N+](=O)[O-])c2ccc(S(=O)(=O)O)cc2c1O,,-15
O=Cc1ccc(Cl)c(Cl)c1,,0.835

# Assay: Cell Viability - LYMP2-011 (AID 969); note: nearly all actives have a fitted effect of over 60% in size;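 for viability change, negative = cytotoxic: 0% = DMSO only and full inhibition = 92 µM tetraoctylammonium bromide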
# Details: LYMP2-011 lymphoblastoid cells viability; series mostly up to 92.2 µM; viability change, negative = cytotoxic: at the top concentration
# Procedure, shortened: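 Acute toxicity is scored as a concentration-dependent drop in intracellular ATP of a human lymphoblastoid line after 24 hr treatment. Values are AC50s modeled with the Hill equation.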
SMILES,"viability change, negative = cytotoxic [%]",Potency
Nc1ccc2cc3ccccc3cc2c1,-1.08,
CN(C)c1ccc(C2(c3ccc(N(C)C)cc3)OC(=O)c3cc(N(C)C)ccc32)cc1,2.06,
Cc1cc(Nc2ccc(O)cc2)ccc1N,,50.1 µM (active)
Cc1cc(O)c(C(C)(C)C)cc1Sc1cc(C(C)(C)C)c(O)cc1C,,39.8 µM (active)
C=C(C)c1ccccc1,1.85,
O=C1OC2(c3cc(Br)c(O)c(Br)c3Oc3c2cc(Br)c(O)c3Br)c2c(Cl)c(Cl)c(Cl)c(Cl)c21,-28.8,
C=CC(=O)OCCOCCOC(=O)C=C,,20 µM (active)
O=C1OC(O)C(C(Cl)Cl)=C1Cl (stereo unspecified),,25.1 µM (active)
CNc1ccc(O)cc1,,6.31 µM (active)
CC(=O)Nc1ccc(C(=O)CCl)cc1,,6.31 µM (active)
CCC(C)Nc1ccc(NC(C)CC)cc1 (stereo unspecified),,6.31 µM (active)
O=C=Nc1ccc(Cc2ccc(N=C=O)cc2)cc1,4.1,
c1ccc2c(c1)ccc1cc3c(ccc4ccccc43)cc12,-6.4,
c1ccc2c(c1)-c1cccc3c1c-2cc1ccccc13,-5.53,
O=[N+]([O-])c1cc([N+](=O)[O-])c2ccc(S(=O)(=O)O)cc2c1O,4.76,
O=Cc1ccc(Cl)c(Cl)c1,-4.87,
